The values below come from ChEMBL document CHEMBL1961873, “Compounds: GSK PKIS; Assays: Nanosyn kinase panel” (2012).

SMILES strings stand for the structures.

Assay [1] has as its target Sphingosine kinase 1 (Homo sapiens) (UniProt Q9NYA1). As to conditions: at 1 µM.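 Further: mean SPHK1 inhibition value reported from the GSK PKIS kinase panel screen.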
Assay [2] addresses T1, Sphingosine kinase 2 (Homo sapiens) (UniProt Q9NRA0).
T1 sequence (whole entry): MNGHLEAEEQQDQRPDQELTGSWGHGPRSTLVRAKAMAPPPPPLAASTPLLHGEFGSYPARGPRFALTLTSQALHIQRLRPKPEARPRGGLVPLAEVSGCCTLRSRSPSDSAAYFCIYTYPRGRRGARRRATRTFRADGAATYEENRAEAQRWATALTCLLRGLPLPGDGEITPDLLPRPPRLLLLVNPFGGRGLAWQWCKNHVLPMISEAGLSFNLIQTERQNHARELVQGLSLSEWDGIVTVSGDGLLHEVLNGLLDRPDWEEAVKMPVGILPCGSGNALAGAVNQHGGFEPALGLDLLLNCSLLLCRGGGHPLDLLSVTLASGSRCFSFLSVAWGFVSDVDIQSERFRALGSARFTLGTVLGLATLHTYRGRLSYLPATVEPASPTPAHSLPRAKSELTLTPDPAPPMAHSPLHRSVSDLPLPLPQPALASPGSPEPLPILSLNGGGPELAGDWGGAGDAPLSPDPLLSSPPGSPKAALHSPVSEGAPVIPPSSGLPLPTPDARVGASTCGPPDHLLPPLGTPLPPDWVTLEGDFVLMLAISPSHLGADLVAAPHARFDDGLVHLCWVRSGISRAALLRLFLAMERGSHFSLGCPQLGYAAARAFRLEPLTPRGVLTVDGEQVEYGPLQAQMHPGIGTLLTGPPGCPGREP
Conditions: at 0.1 µM.

Assay [3] deals with T1, Sphingosine kinase 2 (Homo sapiens). Conditions: at 1 µM.
Assay [4] concerns the target Casein kinase II subunit alpha (Homo sapiens) (UniProt P68400). As to conditions: at 0.1 µM.
Assay [5] shares this target. As to conditions: at 1 µM.
Assay [6] deals with T2, Inhibitor of nuclear factor kappa-B kinase subunit alpha (Homo sapiens) (UniProt O15111).
T2 sequence (whole entry): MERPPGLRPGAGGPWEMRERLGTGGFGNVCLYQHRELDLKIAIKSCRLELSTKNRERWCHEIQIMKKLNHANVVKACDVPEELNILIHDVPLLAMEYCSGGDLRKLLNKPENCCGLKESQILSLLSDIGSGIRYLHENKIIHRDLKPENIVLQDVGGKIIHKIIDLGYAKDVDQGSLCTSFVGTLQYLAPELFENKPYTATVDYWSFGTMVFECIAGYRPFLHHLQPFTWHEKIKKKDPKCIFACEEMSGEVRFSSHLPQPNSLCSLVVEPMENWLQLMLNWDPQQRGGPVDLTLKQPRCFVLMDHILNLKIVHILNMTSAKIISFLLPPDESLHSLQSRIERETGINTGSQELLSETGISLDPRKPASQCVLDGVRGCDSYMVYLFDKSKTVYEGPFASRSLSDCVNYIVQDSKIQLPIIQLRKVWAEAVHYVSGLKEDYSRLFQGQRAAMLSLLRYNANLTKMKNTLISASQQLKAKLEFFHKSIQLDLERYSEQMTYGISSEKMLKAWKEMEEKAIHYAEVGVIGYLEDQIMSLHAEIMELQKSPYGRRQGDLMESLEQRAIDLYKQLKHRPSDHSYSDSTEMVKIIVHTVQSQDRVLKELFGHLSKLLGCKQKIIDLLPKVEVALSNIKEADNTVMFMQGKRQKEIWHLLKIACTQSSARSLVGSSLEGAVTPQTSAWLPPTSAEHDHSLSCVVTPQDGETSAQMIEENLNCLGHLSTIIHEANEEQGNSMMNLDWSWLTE
As to conditions: at 0.1 µM.

In assay [7] the target is T2, Inhibitor of nuclear factor kappa-B kinase subunit alpha (Homo sapiens). Conditions: at 1 µM.
Assay [8] addresses T3, Inhibitor of nuclear factor kappa-B kinase subunit beta (Homo sapiens) (UniProt O14920).
T3 sequence (whole entry): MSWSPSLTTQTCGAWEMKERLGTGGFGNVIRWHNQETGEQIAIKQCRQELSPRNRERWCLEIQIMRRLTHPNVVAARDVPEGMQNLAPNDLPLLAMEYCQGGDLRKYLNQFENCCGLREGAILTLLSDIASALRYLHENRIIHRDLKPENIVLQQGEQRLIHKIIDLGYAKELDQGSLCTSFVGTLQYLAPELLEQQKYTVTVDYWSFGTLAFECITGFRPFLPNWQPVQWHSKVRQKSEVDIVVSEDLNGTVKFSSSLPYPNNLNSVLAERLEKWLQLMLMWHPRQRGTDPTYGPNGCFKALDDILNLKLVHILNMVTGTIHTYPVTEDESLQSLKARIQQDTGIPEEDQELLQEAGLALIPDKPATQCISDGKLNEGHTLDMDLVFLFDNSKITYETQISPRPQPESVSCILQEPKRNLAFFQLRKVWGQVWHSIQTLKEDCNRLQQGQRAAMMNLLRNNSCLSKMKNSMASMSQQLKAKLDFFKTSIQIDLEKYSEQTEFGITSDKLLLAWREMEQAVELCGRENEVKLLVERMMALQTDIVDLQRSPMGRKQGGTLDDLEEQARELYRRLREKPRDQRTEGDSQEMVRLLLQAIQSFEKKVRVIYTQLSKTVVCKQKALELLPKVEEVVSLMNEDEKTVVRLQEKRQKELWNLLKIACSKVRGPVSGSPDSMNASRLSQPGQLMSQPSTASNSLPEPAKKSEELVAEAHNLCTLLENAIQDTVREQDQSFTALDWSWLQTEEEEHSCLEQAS
Conditions: at 0.1 µM.

The target in assay [9] is T3, Inhibitor of nuclear factor kappa-B kinase subunit beta (Homo sapiens). Conditions: at 1 µM.
For assay [10], the target named is T4, Inhibitor of nuclear factor kappa-B kinase subunit epsilon (Homo sapiens) (UniProt Q14164).
T4 sequence (whole entry): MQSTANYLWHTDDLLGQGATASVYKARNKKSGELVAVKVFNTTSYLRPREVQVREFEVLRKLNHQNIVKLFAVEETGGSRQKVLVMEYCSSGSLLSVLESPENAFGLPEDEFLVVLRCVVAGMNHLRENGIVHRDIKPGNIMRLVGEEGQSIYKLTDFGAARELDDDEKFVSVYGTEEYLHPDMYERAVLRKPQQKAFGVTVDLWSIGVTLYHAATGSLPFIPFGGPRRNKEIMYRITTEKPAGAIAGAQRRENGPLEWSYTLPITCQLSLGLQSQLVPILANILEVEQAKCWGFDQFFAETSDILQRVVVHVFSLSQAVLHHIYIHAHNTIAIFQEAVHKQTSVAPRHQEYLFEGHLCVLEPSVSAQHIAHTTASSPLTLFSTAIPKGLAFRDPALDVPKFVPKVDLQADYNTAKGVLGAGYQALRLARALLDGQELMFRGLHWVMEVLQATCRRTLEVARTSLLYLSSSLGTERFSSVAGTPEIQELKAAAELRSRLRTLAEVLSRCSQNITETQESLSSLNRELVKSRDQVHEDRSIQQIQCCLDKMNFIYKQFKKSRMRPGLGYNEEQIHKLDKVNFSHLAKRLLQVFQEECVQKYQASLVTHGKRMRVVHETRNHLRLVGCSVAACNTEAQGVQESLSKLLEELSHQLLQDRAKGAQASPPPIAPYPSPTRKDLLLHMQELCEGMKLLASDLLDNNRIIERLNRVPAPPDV
As to conditions: at 0.1 µM.

Assay [11] addresses T4, Inhibitor of nuclear factor kappa-B kinase subunit epsilon (Homo sapiens). Conditions: at 1 µM.
The target of assay [12] is T5, Serine/threonine-protein kinase Nek1 (Homo sapiens) (UniProt Q96PY6).
T5 sequence (whole entry): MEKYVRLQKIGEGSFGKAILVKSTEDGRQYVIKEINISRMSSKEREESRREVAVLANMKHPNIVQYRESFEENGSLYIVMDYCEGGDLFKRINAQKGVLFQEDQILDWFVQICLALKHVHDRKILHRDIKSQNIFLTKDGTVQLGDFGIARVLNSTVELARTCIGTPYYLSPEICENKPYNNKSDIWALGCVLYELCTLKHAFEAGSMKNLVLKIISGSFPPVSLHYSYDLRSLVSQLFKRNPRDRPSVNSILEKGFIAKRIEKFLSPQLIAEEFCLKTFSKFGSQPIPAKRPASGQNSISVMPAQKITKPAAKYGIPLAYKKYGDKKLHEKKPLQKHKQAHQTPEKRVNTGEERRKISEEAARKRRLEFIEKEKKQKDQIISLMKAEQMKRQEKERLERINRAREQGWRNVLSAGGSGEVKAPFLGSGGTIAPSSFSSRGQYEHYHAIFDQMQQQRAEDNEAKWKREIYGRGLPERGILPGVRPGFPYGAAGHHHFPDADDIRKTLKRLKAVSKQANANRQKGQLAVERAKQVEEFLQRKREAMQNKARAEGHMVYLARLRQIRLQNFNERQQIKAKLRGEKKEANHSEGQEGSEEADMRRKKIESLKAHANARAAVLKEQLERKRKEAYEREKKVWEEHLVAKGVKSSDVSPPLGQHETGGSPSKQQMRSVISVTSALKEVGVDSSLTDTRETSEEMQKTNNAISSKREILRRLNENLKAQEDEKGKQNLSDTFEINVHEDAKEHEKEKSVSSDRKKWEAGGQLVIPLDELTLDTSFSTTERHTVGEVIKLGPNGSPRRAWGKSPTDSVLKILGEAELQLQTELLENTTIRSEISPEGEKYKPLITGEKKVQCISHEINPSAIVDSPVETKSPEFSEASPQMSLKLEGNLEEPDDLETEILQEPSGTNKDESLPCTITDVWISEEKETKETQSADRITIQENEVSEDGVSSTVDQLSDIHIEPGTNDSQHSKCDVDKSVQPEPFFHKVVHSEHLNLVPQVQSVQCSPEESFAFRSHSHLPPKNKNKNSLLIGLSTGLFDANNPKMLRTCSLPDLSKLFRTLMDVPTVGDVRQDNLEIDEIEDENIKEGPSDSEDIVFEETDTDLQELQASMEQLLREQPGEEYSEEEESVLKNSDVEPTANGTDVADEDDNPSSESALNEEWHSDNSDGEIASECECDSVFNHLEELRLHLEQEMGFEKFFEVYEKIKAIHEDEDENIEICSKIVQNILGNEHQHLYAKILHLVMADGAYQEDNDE
Conditions: at 0.1 µM.

Assay [13] has as its target T5, Serine/threonine-protein kinase Nek1 (Homo sapiens). As to conditions: at 1 µM.
Assay [14] addresses T6, Serine/threonine-protein kinase Nek2 (Homo sapiens) (UniProt P51955).
T6 sequence (whole entry): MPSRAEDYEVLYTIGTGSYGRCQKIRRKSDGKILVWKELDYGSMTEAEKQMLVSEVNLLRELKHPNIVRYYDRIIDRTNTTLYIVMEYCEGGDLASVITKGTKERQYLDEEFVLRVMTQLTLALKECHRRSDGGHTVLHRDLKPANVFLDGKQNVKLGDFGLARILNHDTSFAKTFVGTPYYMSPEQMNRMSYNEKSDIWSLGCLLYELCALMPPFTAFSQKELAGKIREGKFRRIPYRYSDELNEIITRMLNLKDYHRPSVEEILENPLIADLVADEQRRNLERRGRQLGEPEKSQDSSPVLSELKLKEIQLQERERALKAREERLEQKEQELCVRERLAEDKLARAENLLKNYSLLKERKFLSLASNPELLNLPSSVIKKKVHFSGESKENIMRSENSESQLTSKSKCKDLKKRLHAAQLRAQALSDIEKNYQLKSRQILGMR
As to conditions: at 0.1 µM.

In assay [15] the target is T6, Serine/threonine-protein kinase Nek2 (Homo sapiens). As to conditions: at 1 µM.
In assay [16] the target is Serine/threonine-protein kinase Nek6 (Homo sapiens) (UniProt Q9HC98). Conditions: at 0.1 µM.
Chain of Serine/threonine-protein kinase Nek6 (Homo sapiens) (Q9HC98 whole entry): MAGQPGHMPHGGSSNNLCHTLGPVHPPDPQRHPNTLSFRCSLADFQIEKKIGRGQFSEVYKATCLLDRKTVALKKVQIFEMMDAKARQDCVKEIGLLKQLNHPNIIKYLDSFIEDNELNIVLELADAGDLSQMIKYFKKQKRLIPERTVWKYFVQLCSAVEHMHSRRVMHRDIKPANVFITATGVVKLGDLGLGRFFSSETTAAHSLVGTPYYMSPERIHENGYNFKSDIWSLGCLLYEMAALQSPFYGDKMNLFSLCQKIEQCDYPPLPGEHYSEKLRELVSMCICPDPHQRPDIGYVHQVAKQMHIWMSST
For assay [17] the target is unchanged. Conditions: at 1 µM.
Assay [18] concerns the target Serine/threonine-protein kinase Nek7 (Homo sapiens) (UniProt Q8TDX7). As to conditions: at 0.1 µM.
Assay [19] shares this target. As to conditions: at 1 µM.
Assay [20] addresses T7, Serine/threonine-protein kinase Nek9 (Homo sapiens) (UniProt Q8TD19).
T7 sequence (whole entry): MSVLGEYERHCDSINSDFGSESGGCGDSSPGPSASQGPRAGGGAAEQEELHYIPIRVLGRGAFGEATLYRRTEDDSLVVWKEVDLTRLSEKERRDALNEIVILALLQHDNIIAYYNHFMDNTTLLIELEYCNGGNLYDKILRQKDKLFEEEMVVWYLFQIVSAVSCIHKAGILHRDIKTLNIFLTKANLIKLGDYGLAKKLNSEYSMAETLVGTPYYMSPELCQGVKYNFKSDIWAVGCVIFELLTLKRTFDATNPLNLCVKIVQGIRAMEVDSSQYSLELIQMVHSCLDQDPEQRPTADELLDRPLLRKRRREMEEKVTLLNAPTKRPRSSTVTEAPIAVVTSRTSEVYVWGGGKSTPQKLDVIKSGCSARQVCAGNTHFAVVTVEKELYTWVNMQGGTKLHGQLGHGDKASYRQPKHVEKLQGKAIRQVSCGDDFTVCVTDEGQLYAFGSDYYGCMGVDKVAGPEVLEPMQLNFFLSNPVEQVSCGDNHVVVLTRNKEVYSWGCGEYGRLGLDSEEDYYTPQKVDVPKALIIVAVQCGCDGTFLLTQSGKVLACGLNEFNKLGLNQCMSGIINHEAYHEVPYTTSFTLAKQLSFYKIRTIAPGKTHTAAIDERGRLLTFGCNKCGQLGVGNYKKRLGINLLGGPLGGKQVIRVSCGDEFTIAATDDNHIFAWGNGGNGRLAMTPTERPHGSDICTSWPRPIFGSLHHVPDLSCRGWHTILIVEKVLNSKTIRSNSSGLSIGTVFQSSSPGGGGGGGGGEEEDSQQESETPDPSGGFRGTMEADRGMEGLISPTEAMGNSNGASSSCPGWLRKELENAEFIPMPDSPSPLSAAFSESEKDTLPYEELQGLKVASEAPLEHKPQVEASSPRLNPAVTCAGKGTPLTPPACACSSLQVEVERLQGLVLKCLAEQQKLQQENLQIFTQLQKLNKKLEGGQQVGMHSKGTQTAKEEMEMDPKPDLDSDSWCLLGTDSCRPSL
Conditions: at 0.1 µM.

Chain of Casein kinase II subunit alpha (Homo sapiens) (P68400 whole entry, looked up): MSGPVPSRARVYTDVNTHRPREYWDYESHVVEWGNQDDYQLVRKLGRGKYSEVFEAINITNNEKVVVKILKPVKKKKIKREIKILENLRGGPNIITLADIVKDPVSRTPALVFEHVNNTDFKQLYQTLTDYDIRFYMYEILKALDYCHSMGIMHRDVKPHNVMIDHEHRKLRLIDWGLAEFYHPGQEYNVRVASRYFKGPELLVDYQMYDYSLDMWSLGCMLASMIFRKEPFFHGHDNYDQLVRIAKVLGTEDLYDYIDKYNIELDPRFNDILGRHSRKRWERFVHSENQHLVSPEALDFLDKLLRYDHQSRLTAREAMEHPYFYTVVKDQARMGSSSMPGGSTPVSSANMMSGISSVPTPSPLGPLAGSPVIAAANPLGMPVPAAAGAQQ
Chain of Serine/threonine-protein kinase Nek7 (Homo sapiens) (Q8TDX7 whole entry, looked up): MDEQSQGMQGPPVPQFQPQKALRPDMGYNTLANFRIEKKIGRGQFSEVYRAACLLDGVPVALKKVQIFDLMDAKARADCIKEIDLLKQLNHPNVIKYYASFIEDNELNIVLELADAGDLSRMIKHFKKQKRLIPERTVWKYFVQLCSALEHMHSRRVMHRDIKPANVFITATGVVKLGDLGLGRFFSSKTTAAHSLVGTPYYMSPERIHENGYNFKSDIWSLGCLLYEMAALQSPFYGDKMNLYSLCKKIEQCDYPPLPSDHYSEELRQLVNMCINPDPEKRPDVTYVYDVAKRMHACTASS
Chain of Sphingosine kinase 1 (Homo sapiens) (Q9NYA1 whole entry): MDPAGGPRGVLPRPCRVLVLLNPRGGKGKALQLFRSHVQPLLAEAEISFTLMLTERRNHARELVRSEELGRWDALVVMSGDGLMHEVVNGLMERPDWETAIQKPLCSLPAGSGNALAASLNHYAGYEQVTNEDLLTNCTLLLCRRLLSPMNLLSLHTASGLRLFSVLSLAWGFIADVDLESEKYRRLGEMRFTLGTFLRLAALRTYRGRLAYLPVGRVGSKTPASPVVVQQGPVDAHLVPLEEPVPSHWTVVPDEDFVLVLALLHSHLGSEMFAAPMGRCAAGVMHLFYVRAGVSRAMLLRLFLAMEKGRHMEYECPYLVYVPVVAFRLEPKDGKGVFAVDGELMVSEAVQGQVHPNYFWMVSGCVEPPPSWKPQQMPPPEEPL

For orientation: inhibition means the relative decrease from the control value, in per cent. A lower inhibition goes with little suppression. In the case of `CNC(=O)c1cncc(/C=C/c2ccccc2C)c1`, the inhibition was determined as 1.15% in assay [1]; 0% in assay [2]; 0% in assay [3]; 4.87% in assay [4]; 7.63% in assay [5]; 1.86% in assay [6]. Also, the inhibition in [7] was 2.32%; in assay [8] it was 3.58%; in assay [9], 5.04%; in assay [10], 5.9%; in assay [11], 5.71%; in assay [12], 2.13%. Also, the inhibition in assay [13] turned out to be 4.28%; in assay [14] it was 4.96%; in assay [15], 5.88%; in assay [16], 1.4%; in assay [17], 3.73%; in [18], 1.08%. Besides, the inhibition in assay [19] worked out at 4.03%; in assay [20], 3.46%.
